# The full list was thinned out, with hits kept by preference.
# FBPA Giardia inh: blocks Giardia fructose-bisphosphate aldolase activity; 290,000 compounds, 0.71% hits; A8B2U2; purified Giardia FBPA; Potency, µM (top dose mostly 59.6 µM), for inactives: at the highest dose activity, negative = inhibition, hits mostly inhibitors; further: potency means the concentration at half of the fitted maximal effect; on the % scale 0 is the no-effect control and ±100 the full control effect; nearly all actives have a fitted effect of over 55% in size
# Target sequence (A8B2U2 whole entry, looked up): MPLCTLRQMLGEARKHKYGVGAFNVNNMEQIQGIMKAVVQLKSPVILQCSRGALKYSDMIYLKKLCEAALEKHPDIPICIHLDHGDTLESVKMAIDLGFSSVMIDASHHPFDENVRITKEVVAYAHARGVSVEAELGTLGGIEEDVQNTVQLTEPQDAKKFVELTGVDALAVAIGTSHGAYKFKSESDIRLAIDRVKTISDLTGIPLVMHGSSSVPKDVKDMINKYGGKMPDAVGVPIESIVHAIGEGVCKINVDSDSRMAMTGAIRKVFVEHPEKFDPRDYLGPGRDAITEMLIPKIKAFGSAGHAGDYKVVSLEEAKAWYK
#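 Giardia FBPA (40 nM reagent) was preincubated 10 min at RT with compound (up to 57.5 uM final), then substrate plus GAPDH/TPI/NAD/arsenate coupling system with diaphorase/resazurin was added; resorufin fluorescence (525/598 nm) was read after 20 min.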
# Cycloheximide cs: counter-screen for Shiga toxin inhibitors: cycloheximide protein synthesis inhibition | cell reporter, cycloheximide protein synthesis inhibition counterscreen | max response, % | 300,000 compounds, 12% hits; in the data active means max response mostly above about 13%, no sharp cut-off; inactive means mostly below about 14%; further: read at 38.3 µM for the half of the compounds with a filed dose; 0% is about no effect
# RE007 growth inh: less growth of the S. pombe RE007 Vpr strain. S. pombe RE007 Vpr strain, BacTiter-Glo ATP luminescence, 24 h. 360,000 compounds, 0.21% hits. Potency, µM (highest dose often 92.2 µM), without a hit: at the top dose activity change, negative = less growth, most hits filed as inhibitors; active means well fitted falling curve with a large enough effect; inconclusive means small, poorly fitted or top-dose-only effect; inactive means no such curve, though single readings can be large or run the other way; further: potency means the concentration at half of the fitted maximal effect; on the % scale 0 is the no-effect control and ±100 the full control effect; nearly all actives have a fitted effect of over 50% in size
#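 Fission yeast RE007 carrying one integrated HIV-1 vpr copy, seeded at OD 0.01 in PMG+AL medium with 23 nL pinned compound. Grown 24 h at 30 degrees; viability read by BacTiter-Glo luminescence after 5 min.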
# Tb PYK inh: inhibitors of Trypanosoma brucei pyruvate kinase; TbPYK enzyme, Kinase-Glo Plus ATP luminescence, 45 min; AID 624173; 410,000 compounds, 0.12% hits; Potency, µM (highest dose often 76.8 µM), for inactives: at the highest dose activity, negative = inhibition, usual class: inhibitors; further: potency means the concentration at half of the fitted maximal effect; on the % scale 0 is the no-effect control and ±100 the full control effect; nearly all actives have a fitted effect of over 50% in size
#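 T. brucei PYK with substrate was exposed to pin-transferred compounds across a concentration series, then started with 130 uM ADP (final). After 45 min at room temperature, Kinase-Glo Plus luminescence was read, normalized and curve-fitted.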
# Shiga inhibitor: inhibitors of Shiga toxin in Vero cells; Vero cells, Shiga toxin protein synthesis inhibition reporter; inhibition, % at 38.7 µM; 290,000 compounds, 9.2% hits; AID 2315; in the data active means inhibition mostly above about 28%, no sharp cut-off; inactive means mostly below about 43%; further: 0% is about no effect
# LmPK inh: LmPK (Leishmania mexicana) enzyme inhibition; Q27686; purified LmPK, Kinase-Glo ATP luminescence, 1 h; Potency, µM (series often up to 57.5 µM), without a hit: top-dose activity change, negative = inhibition, usual class: inhibitors; 290,000 compounds, 0.37% hits; further: potency means the concentration at half of the fitted maximal effect; on the % scale 0 is the no-effect control and ±100 the full control effect
#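 Purified LmPK (0.1 nM) with 0.5 mM PEP and 0.1 mM ADP in imidazole buffer pH 7.2 with MgCl2/KCl, 1 h at room temperature. ATP formed was read by luciferase luminescence and normalized to no-enzyme and uninhibited controls.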
# The depositor's hits bear a star; ? = inconclusive; . = no result given; + = active, no number; [ ] = dose if it differs, or a comment. Unless noted, the call rests on the fitted dose curve; in most records, active means well fitted curve in the direction sought with a large enough effect; inconclusive means small, poorly fitted or top-dose-only effect, or another doubt; inactive means no such curve, though single readings can be large; an effect the other way counts as inactive or inconclusive.
SMILES,FBPA Giardia inh,Cycloheximide cs,RE007 growth inh,Tb PYK inh,Shiga inhibitor,LmPK inh
COc1ccc(NC(=O)O/N=C/c2c(C)nn(C(C)(C)C)c2C)cc1,-18%,29*,7%,2%,45,0%
Cc1ccc2[nH]c3c(c2c1)CN(C(=O)CN1CCCCC1)CC3,-2%,-3,-1%,-2%,3,7%
CC(Cc1cccs1)NC(=O)Nc1ccccc1 (centres undefined),-2%,14,0%,-4%,64*,2%
O=C(c1cc(-c2ccccc2)on1)N1CCC2(CC1)OCCO2,6%,32*,.,.,79*,-13%
COc1ccc(NC(=S)N2CCN(Cc3ccccc3)CC2)cc1,7%,13,1%,0%,26,3%
COCCNC(=O)C1(C)CCCN(Cc2ccc(-n3ccnc3)cc2)C1 (centres undefined),.,.,-20%[18.4 µM],-1%,.,.
CC(Sc1nnnn1C)C(=O)Nc1ccccc1 (centres undefined),0%,-1,-5%,5%,41,0%
Nc1nc(-c2cccs2)c(CC(=O)O)s1,-7%,6,3%,-14%,-8,0%
Cc1ccc(N2CCN(C(=O)Nc3cn(CC(C)C)c(=O)c4ccccc34)CC2)c(C)c1,.,.,.,2%,.,.
Nc1ccccc1C(=O)OCc1ccc([N+](=O)[O-])cc1,0%,33*,0%,-4%,76*,0%
CCOc1ccccc1/C=N/NC(=O)c1cc(C(C)C)[nH]n1,6%,36*,0%,-4%,65*,0%
Cn1cccc1C(=O)N1CCC2(CCCN(c3ccccc3)C2)CC1,-4%,.,.,2%,.,.
C[C@H](NS(=O)(=O)c1ccc(Cl)cc1)C(=O)OCC(=O)NC(=O)Nc1ccc2c(c1)OCCO2,-7%,101*,21%,-8%,127*,-4%
CN(C)c1ccc(/C=N/NC(=O)c2ccc3c(c2)OCO3)cc1,-5%,39*,9%,-2%,91*,-13%
CCc1nc(-c2cc3ccc(C)cc3[nH]c2=O)no1,-6%,17*,-14%,-17%,34,8%
O=C(NCCC1CC1(Cl)Cl)c1ccc([N+](=O)[O-])cc1 (centres undefined),14%,25*,-21%,-3%,44,-4%
Cc1[nH]n(-c2ccccc2)c(=O)c1/C=N/N1C(=O)c2cccc3cccc(c23)C1=O,-3%,-1,-12%,-3%,14,-2%
C/C(CC(=O)Nc1ccccn1)=N\NC(=O)c1ccc2ccccc2c1,0%,15*,-2%,2%,28,-3%
O=C(COC(=O)C12CC3CC(CC(O)(C3)C1)C2)Nc1ccc(Cl)c(S(=O)(=O)N2CCOCC2)c1,.,.,18%,10%,.,.
Cc1ccc(NC(=O)CN(C)CC(=O)Nc2ccccc2-c2ccccc2)cc1,-6%,-1,-11%,5%,-9,7%
Cc1nc(N2CCCC2)c2c(C(=O)Nc3cccc(Cl)c3)c(C)oc2n1,.,.,.,1%,.,.
COc1ccc(C(=O)NNC(=O)C2CC=CCC2)cc1 (centres undefined),-2%,25*,8%,-4%,43*,-2%
Cc1ccc2nc(SCC(=O)NCc3cccs3)[nH]c2c1,-16%,11*,6%,6%,5,-2%
O=C(Nc1ccc(N2CCCC2)cc1)c1ccccc1[N+](=O)[O-],-2%,19*,-3%,2%,80,4%
COC(=O)C1CCN(C(=O)CSc2nc3ccc(OC)cc3[nH]2)CC1,-2%,4,0%,-2%,-9,-7%
SMILES,FBPA Giardia inh,Cycloheximide cs,RE007 growth inh,Tb PYK inh,Shiga inhibitor,LmPK inh
COc1ccccc1N/C(=N/S(=O)(=O)c1ccc(C)cc1)c1ccccc1,-1%,6,0%,2%,-8,8%
COC(=O)C1=C[C@@H](C(=O)OC)C2C3=C(C(=O)[C@]2(C)NC(=O)c2ccccc2)[C@H](C)[C@@H]2C(=O)N(C)C(=O)[C@@H]2[C@@H]3C1 (some centres undefined),3%,-4,.,.,3,.
CCn1nnnc1SCC(=O)c1ccc(C)cc1,2%,38*,19%,-3%,121*,6%
CCOC(=O)c1ccc(NC(=O)Nc2ccc(S(N)(=O)=O)cc2)cc1,4%,-2,4%,0%,-2,-1%
CC(C)c1ccc(OCc2ccc(C(=O)NN3CCN(C)CC3)o2)cc1,-1%,79*,1%,-13%,170*,-2%
O=C(COC(=O)c1ccccc1)NC1CCCC1,-3%,84*,-9%,-3%,109*,-7%
CC(C)Nc1ncnc2c1cnn2-c1ccc(Cl)cc1,-16%,21*,?,-3%,31*,5%
Cc1ccc2nc(NC(=O)COC(=O)c3ccco3)sc2c1,-4%,34*,-9%[3.69 µM],.,86*,0%
COCC1CCN(C(=O)CCc2nnc(C3(c4ccc(Cl)cc4)CCC3)o2)CC1,6%,15*,-6%,2%,33,4%
O=C(Nc1cccc(Cn2cccn2)c1)c1cc2c(s1)CCCC2,-24%,77*,-11%,-6%,143*,-15%
C[C@]12CC[C@@H]3c4ccc(O)c(O)c4CC[C@H]3[C@@H]1CC[C@@H]2O,13µM*,8,5%[18.4 µM],10µM*,36,1µM*
Cc1cccc(CC(C)NC(=O)CCc2nnc(-c3ccccc3)o2)n1 (centres undefined),9%,13*,-11%,-4%,22,-6%
CNC(=O)c1cc2cc(Br)ccc2s1,1%,28,-11%,-2%,23,-11%
Cc1ccc(C(=O)Nc2ccccc2N2CCCC2)cc1,1%,0,7%,-10%,.,2%
CCCCCOCC1CC(C/C(C)=N/Nc2nc(-c3ccccc3)cs2)C(=O)O1 (centres undefined),-28%,27*,-17%,9%,69*,-6%
COc1ccc(Cl)cc1NC(=O)CCCS(=O)(=O)c1nc(-c2ccc(OC)c(OC)c2)cc(C(F)(F)F)n1,.,.,.,-6%,.,.
O=c1c(O)c(-c2cccs2)oc2ccccc12,-11%,18*,?,-13%,15,-3%
Cn1cccc1C(=O)N1CCC2(CCN(Cc3ccccc3)CC2)CC1,4%,.,.,-1%,.,.
O=C(CCSc1ccccn1)c1ccccc1,-27%,19,25µM*,-9%,22,-22%
CCOCCCNC(=O)NC(CCC(C)C)c1c(-n2cccc2)sc2c1CCN(C)C2 (centres undefined),.,.,.,2%,.,.
C=CCSc1nnc(-c2ccc(Cl)cc2Cl)o1,5%,43*,?,1%,92*,-16%

# Bioassay records deposited in PubChem by National Center for Advancing Translational Sciences (NCATS).
